Laboratory results reported in article PMC5540273 (PLoS ONE, 2017).

Legend:
Conditions in all cases: concentration: 1 μM, replicates: in singlicate; n = 1
CSF1R-autoinhibited = tested on: CSF1R-autoinhibited
CSF1R = tested on: CSF1R
CSK = tested on: CSK
CSNK1A1L = tested on: CSNK1A1L
CSNK1A1 = tested on: CSNK1A1
CSNK1D = tested on: CSNK1D
CSNK1E = tested on: CSNK1E
CSNK1G1 = tested on: CSNK1G1
CSNK1G2 = tested on: CSNK1G2
CSNK1G3 = tested on: CSNK1G3
CSNK2A1 = tested on: CSNK2A1
CSNK2A2 = tested on: CSNK2A2
CTK = tested on: T1, CTK
T1 construct: gene MATK

DAPK1 = tested on: DAPK1
DAPK2 = tested on: DAPK2
DAPK3 = tested on: DAPK3
DCAMKL1 = tested on: T2, DCAMKL1
T2 construct: gene DCLK1

DCAMKL2 = tested on: T3, DCAMKL2
T3 construct: gene DCLK2

DCAMKL3 = tested on: T4, DCAMKL3
T4 construct: gene DCLK3

DDR1 = tested on: DDR1
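Also: KINOMEscan kinase panel screen.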

Row | SMILES | %Inh (CSF1R-autoinhibited) [%] | %Inh (CSF1R) [%] | %Inh (CSK) [%] | %Inh (CSNK1A1L) [%] | %Inh (CSNK1A1) [%] | %Inh (CSNK1D) [%] | %Inh (CSNK1E) [%] | %Inh (CSNK1G1) [%] | %Inh (CSNK1G2) [%] | %Inh (CSNK1G3) [%] | %Inh (CSNK2A1) [%] | %Inh (CSNK2A2) [%] | %Inh (CTK) [%] | %Inh (DAPK1) [%] | %Inh (DAPK2) [%] | %Inh (DAPK3) [%] | %Inh (DCAMKL1) [%] | %Inh (DCAMKL2) [%] | %Inh (DCAMKL3) [%] | %Inh (DDR1) [%]
1 | O=C(Nc1ccccc1F)NC1CCN(c2ccnc(Nc3ccc(F)cc3)n2)C1 (stereo not drawn) [GSK1379722] | 7 | 4 | 0 | 0 | 0 | 13 | 27 | 0 | 100 | 8 | 0 | 0 | 0 | 0 | 0 | 5 | 0 | 0 | 5 | 3
2 | Fc1cccc(COc2ccc(Nc3ncnc4nn5ccccc5c34)cc2Cl)c1 [GW689066] | 37 | 0 | 0 | 0 | 0 | 3 | 14 | 0 | 0 | 3 | 0 | 0 | 0 | 0 | 0 | 7 | 0 | 0 | 9 | 0
3 | CCC(CC)(CC)n1cnc2c(N)ncnc21 [SKF-97620] | 35 | 0 | 0 | 1 | 0 | 0 | 5 | 4 | 0 | 0 | 0 | 0 | 0 | 16 | 9 | 12 | 0 | 0 | 0 | 0
4 | O=C(Nc1ccccc1)Nc1ccc(Oc2ccc3nccn3n2)cc1 | 0 | 39 | 0 | 6 | 19 | 1 | 1 | 0 | 0 | 29 | 0 | 0 | 100 | 0 | 1 | 0 | 9 | 10 | 59 | 98.6
5 | Cc1cc(N2CCC(NS(=O)(=O)c3ccc(F)cc3)CC2)nc(Nc2cccc(C#N)c2)n1.O=C(O)C(F)(F)F [GSK1653537] | 0 | 0 | 0 | 35 | 25 | 27 | 52 | 27 | 5 | 15 | 1 | 11 | 0 | 0 | 0 | 2 | 0 | 0 | 0 | 0
6 | COC(=O)c1cccc(NC(=O)NCCNc2ccnc(Nc3ccc(F)cc3)n2)c1 [GSK1379883] | 0 | 14 | 0 | 4 | 0 | 3 | 29 | 0 | 0 | 25 | 0 | 23 | 0 | 0 | 0 | 13 | 88 | 0 | 24 | 0
7 | CSc1ccc(NC2=C(c3ccccc3Cl)C(=O)NC2=O)cc1 [SB-342411] | 0 | 7 | 7 | 0 | 0 | 2 | 19 | 16 | 0 | 0 | 2 | 10 | 0 | 30 | 16 | 11 | 2 | 0 | 43 | 10
8 | Cc1ccc(NC(=O)c2cccc(C#N)c2)cc1-c1ccc(C(=O)Nc2ccncc2)cc1 [GSK1398463] | 0 | 98.3 | 0 | 15 | 0 | 19 | 29 | 23 | 1 | 41 | 0 | 9 | 19 | 0 | 0 | 6 | 19 | 15 | 0 | 100
9 | CNc1nccc(-c2c(-c3ccc(F)cc3)ncn2CCCN2CCOCC2)n1 [SB-222516] | 0 | 0 | 0 | 2 | 0 | 8 | 19 | 4 | 10 | 4 | 6 | 5 | 0 | 0 | 0 | 15 | 8 | 0 | 19 | 0
10 | COc1ccc(NC(=O)Nc2ccc(C)c(-c3ccc(C(=O)Nc4ccncc4)cc3)c2)cc1 [GSK1398475] | 0 | 93.7 | 0 | 3 | 0 | 15 | 36 | 6 | 6 | 44 | 0 | 0 | 0 | 5 | 0 | 3 | 10 | 0 | 9 | 88
11 | CCCc1ccc(S(=O)(=O)NC2CCN(c3ccnc(Nc4ccc(OC)cc4)n3)C2)cc1 (stereo not drawn) [GSK1379737] | 23 | 10 | 0 | 7 | 0 | 14 | 19 | 0 | 0 | 21 | 0 | 0 | 0 | 0 | 0 | 14 | 7 | 0 | 0 | 15
12 | COC(=O)c1c(-c2ccccc2)c2cc(Cl)ccc2c(=O)n1Cc1ccc(S(C)(=O)=O)cc1 | 6 | 23 | 0 | 0 | 21 | 0 | 3 | 100 | 0 | 0 | 3 | 35 | 3 | 21 | 0 | 0 | 5 | 1 | 4 | 51
13 | O=c1cc(N2CCOCC2)nc2n(Cc3cccc(Cl)c3)ccn12 [GSK2296823] | 0 | 1 | 0 | 12 | 42 | 19 | 34 | 10 | 0 | 23 | 0 | 0 | 22 | 0 | 0 | 7 | 17 | 12 | 0 | 21
14 | CC(C)(C)c1ccc(-n2cnc3c(N)ncnc32)cc1 [SKF-97263] | 0 | 58 | 0 | 17 | 40 | 3 | 18 | 6 | 13 | 25 | 18 | 0 | 0 | 0 | 0 | 0 | 0 | 12 | 0 | 27
15 | CCc1nc(-c2cccc(C)c2)c(-c2ccnc(NC(=O)c3ccccc3)c2)s1 | 11 | 11 | 1 | 39 | 81 | 89 | 82 | 0 | 3 | 0 | 12 | 29 | 0 | 23 | 0 | 0 | 11 | 6 | 0 | 0
